Assay results reported in article PMC5540273 (PLoS ONE, 2017).
Where “and” joins values, the source holds several entries; their conditions need not be identical. Equal values may be shown once. Read-outs that look alike come from different tables or passages of the source.

Experiments:
Settings in all cases: concentration: 1 μM, replicates: in singlicate, n = 1
YANK3 = tested on: T1, YANK3
T1 construct: gene STK32C

YES = tested on: T2, YES
T2 construct: gene YES1

YSK1 = tested on: T3, YSK1
T3 construct: gene STK25

YSK4 = tested on: T4, YSK4
T4 construct: gene MAP3K19

ZAK = tested on: ZAK
ZAP70 = tested on: ZAP70
p38-alpha = tested on: T5, p38-alpha
T5 construct: gene MAPK14

p38-beta = tested on: T6, p38-beta
T6 construct: gene MAPK11

p38-delta = tested on: p38-delta
p38-gamma = tested on: T7, p38-gamma
T7 construct: gene MAPK12
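Note: KINOMEscan kinase panel screen.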

| Compound | %Inh (YANK3; 1 µM) | %Inh (YES; 1 µM) | %Inh (YSK1; 1 µM) | %Inh (YSK4; 1 µM) | %Inh (ZAK; 1 µM) | %Inh (ZAP70; 1 µM) | %Inh (p38-alpha; 1 µM) | %Inh (p38-beta; 1 µM) | %Inh (p38-delta; 1 µM) | %Inh (p38-gamma; 1 µM) | %Inh (YANK3) [%] | %Inh (YES) [%] | %Inh (YSK1) [%] | %Inh (YSK4) [%] | %Inh (ZAK) [%] | %Inh (ZAP70) [%] | %Inh (p38-alpha) [%] | %Inh (p38-beta) [%] | %Inh (p38-delta) [%] | %Inh (p38-gamma) [%] |
| --- | --- | --- | --- | --- | --- | --- | --- | --- | --- | --- | --- | --- | --- | --- | --- | --- | --- | --- | --- | --- |
| CC(C)(CN)c1nc(-c2ccc(Cl)c(O)c2)c(-c2ccncc2)[nH]1.O=C(O)C(F)(F)F [SB-477794] | 86% and 83% | 88% and 86% | 6% and 96.1% | 87% and 65% | 100% and 59% | 58% and 0% | 99.8% and 99.3% | 53% and 58% | 29% and 0% | 19% and 63% |  |  |  |  |  |  |  |  |  |  |
| O=C(NOCC1CC1)c1ccc(F)c(F)c1Nc1ccc(I)cc1Cl |  |  |  |  |  |  |  |  |  |  | 0 | 0 | 0 | 0 | 0 | 0 | 0 | 19 | 0 | 0 |
| O=C(NCCNc1ccnc(Nc2ccc(F)cc2)n1)c1cc2ccccc2s1 [GSK1379874] |  |  |  |  |  |  |  |  |  |  | 8 | 3 | 0 | 35 | 100 | 6 | 20 | 0 | 40 | 0 |
| CC(C)Oc1ccc2c(-c3ccnc(Nc4ccc(N5CCN(C)CC5)cc4)n3)cnn2n1 [GW696155] |  |  |  |  |  |  |  |  |  |  | 0 | 54 | 71 | 99.8 | 0 | 65 | 17 | 0 | 72 | 62 |
| CN(C(=O)c1ccc(-c2cc(-c3c[nH]nc3-c3ccccn3)ccn2)cc1)C1CCOCC1 [GW810083] |  |  |  |  |  |  |  |  |  |  | 0 | 0 | 0 | 0 | 18 | 13 | 10 | 3 | 5 | 0 |
